Most compounds without a hit are left out; they make up all but 1.6% or so of the library.
Vif imaging: HIV Vif self-association inhibitors, primary screen, imaging, HEK293T, single point; HEK293T cells, Vif self-association by quenched fluorescence, 24 h; inhibition, % at 7.49 µM; 340,000 compounds, 0.35% hits; AID 602346, 2012; in the data active = inhibition above about 50%, passing the limit was not always enough
N-glyco inh: increase of ERlucT glycosylation luciferase signal, primary screen, N-linked glycosylation inhibitor project, D54 ERlucT cells, luminescence, set 2 | reporter increase, % at 12.5 µM | AID 588692, 2011 | D54 ERlucT glycosylation luciferase reporter, 24 h; percent of 100 nM tunicamycin response | 360,000 compounds, 0.23% hits;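 active = mean luciferase reporter signal, scaled so untreated is 0 and the glycosylation-blocking control 100, at or above a set limit in every replicate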;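 also: luciferase carries N-glycosylation sites so blocking glycosylation raises the light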
Myeloid diff 2: induction of myeloid progenitor differentiation, primary screen, cell-based, flow cytometry, MLPCN library; calls only at 10 µM; ER-HoxA9 myeloid progenitors, lysozyme-GFP differentiation; 360,000 compounds, 1% hits;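 active = normalized GFP-positive differentiation at or above the plate's own cutoff, the solvent-only control mean plus 3 SD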;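 also: cells exposed to compound for four days before flow analysis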
ABCB6 inh MLPCN: ABCB6 transporter inhibitors, primary screen, K562-ABCB6 cells, flow cytometry, MLPCN library. 360,000 compounds, 0.19% hits. AID 602162, 2011. fluorescence ratio to DMSO, % at 10 µM. K562-ABCB6 porphyrin accumulation, 1 h; hits give low values. ATP-binding cassette sub-family B member 6 (Homo sapiens), Q9NP58;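 active = fluorescence ratio to DMSO below 75%, the collection mean minus 3 SD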;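 also: signal is porphyrin accumulated inside mitochondria; lower ratio means ABCB6 inhibition with less porphyrin fluorescence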
RAD54 branch: inhibitors of human RAD54 branch migration, primary screen, biochemical, fluorescence, single point | inhibition, % at 10.4 µM | RAD54 Holliday junction branch migration, FAM/BHQ fluorescence | AID 602329, 2012 | DNA repair and recombination protein RAD54-like (Homo sapiens), Q92698 | 360,000 compounds, 0.14% hits;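 active = mean normalized replicate activity at least 40 and at least half of replicates scoring 40 or more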;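 also: inhibitors cause a drop in the FAM fluorescence signal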
Target sequence (Q92698 whole entry, looked up): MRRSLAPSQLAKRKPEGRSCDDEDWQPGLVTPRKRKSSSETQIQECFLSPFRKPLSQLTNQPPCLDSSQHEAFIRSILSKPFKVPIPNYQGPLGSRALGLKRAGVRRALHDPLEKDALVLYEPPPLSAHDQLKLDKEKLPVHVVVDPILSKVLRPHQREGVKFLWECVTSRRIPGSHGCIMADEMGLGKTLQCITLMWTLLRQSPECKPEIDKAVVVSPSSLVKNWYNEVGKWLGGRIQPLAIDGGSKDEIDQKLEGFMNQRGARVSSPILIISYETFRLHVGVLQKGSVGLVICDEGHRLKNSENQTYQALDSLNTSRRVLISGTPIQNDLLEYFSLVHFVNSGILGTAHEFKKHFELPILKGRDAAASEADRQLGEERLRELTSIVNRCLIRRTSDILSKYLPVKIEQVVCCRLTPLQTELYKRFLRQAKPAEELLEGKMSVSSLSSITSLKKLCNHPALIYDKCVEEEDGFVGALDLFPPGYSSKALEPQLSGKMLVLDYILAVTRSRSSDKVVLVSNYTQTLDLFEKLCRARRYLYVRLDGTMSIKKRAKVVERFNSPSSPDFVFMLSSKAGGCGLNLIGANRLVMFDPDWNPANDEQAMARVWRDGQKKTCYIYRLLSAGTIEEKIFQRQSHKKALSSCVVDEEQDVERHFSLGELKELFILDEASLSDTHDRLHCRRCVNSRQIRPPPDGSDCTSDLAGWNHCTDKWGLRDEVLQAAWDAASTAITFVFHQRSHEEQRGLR
Myeloid diff CP1: inducers of myeloid progenitor differentiation, confirmation, cell-based, GFP/Mac1 flow cytometry, cherry pick 01 | AID 651706, 2012 | 2,300 compounds, 2% hits | ER-HoxA9 myeloid progenitors, GFP/Mac1 double-positive flow | calls only | shares compounds with Myeloid diff 2;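 active = share of green or green-and-red cells above 9 and 9% in run 1 or 4 and 3% in run 2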
GFP autofluor: flagged as fluorescent in myeloid differentiation counter-screen; shares compounds with Myeloid diff 2; ER-HoxA9 myeloid progenitors, no estrogen, GFP autofluorescence flow cytometry; vehicle wells 0%, positive control 100%; fluorescence response, % (concentration not given with the values); 2,300 compounds, 7.4% hits;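 active = over 5% cells positive for green fluorescent reporter, or over 2% positive for both it and APC stain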
Of the large screens only hits and unclear results are named; the others gave an inactive call (follow-up assays come after a bar, where shown).

CO[C@H](CN(C)C(=O)c1ccc2c(c1)OCO2)[C@@H](C)CN([C@@H](C)CO)S(=O)(=O)c1ccccc1	none (no result: Vif imaging, N-glyco inh, Myeloid diff 2, ABCB6 inh MLPCN)
CC(Oc1cccc(Br)c1)C(=O)NNC(=O)c1ccccn1 (stereo unspecified)	Myeloid diff 2 active (no result: Vif imaging) | Myeloid diff CP1 inactive | GFP autofluor inactive
CC[C@@]12C(=O)N(c3cccc(F)c3)C(=O)N1[C@H](c1cccc(C)c1)[C@@H]1C(=O)N(Cc3ccccc3)C(=O)[C@@H]12	none
COc1cccc(NC(=O)CN(C)C(=O)CC2CCCC2)c1	none | Myeloid diff CP1 inactive | GFP autofluor inactive
COc1ccccc1NC(=O)N1C[C@H]2[C@@H](c3ccccc31)[C@@H](CO)N2C(=O)C1CC1	none (no result: Vif imaging, N-glyco inh, Myeloid diff 2, ABCB6 inh MLPCN)
O=C(CCNC(=O)c1ccc(Br)cc1)Nc1ccccc1N1CCOCC1	none (no result: RAD54 branch) | Myeloid diff CP1 inactive | GFP autofluor inactive
CC(=O)c1ccc(NC(=S)N2c3ccccc3CC2C)cc1 (stereo unspecified)	none
CC(C)NC(=O)N(C)C[C@@H]1Oc2ncc(-c3ccccc3F)cc2C(=O)N([C@H](C)CO)C[C@@H]1C	none (no result: Vif imaging, N-glyco inh, Myeloid diff 2, ABCB6 inh MLPCN)
CC(C)=CCC/C(C)=C/CNC(=O)C[C@H]1C[C@H](C(=O)N2CCCCC2)[C@@]2(C)c3[nH]c4ccc(Cl)cc4c3CCN2C1=O	Myeloid diff 2 active | Myeloid diff CP1 inactive | GFP autofluor inactive
Cc1ccc(S(=O)(=O)c2nc(S(C)(=O)=O)sc2N2CCOCC2)cc1	none | Myeloid diff CP1 inactive | GFP autofluor inactive
CC1CCN(S(=O)(=O)c2ccc(NC(=O)c3ccncc3)cc2)CC1	none
O=C(O)c1c2c(nc3ccc(S(=O)(=O)N4CCC(C(=O)NCc5ccccc5)CC4)cc13)CCCC2	none (no result: Vif imaging)
COc1ccc(C(=O)NNC(=O)c2ccccn2)cc1	none (no result: RAD54 branch)
Cc1ccc(S(=O)(=O)N2CCN(S(=O)(=O)c3ccc(C)cc3)C3OCCOC32)cc1 (stereo unspecified)	none | Myeloid diff CP1 inactive | GFP autofluor inactive
CC(C)CN(C(=O)CCC(=O)OCC(=O)c1ccc(F)c(F)c1)c1c(N)n(CC(C)C)c(=O)[nH]c1=O	none (no result: Vif imaging)
CN(C)S(=O)(=O)N1CCC(Oc2ccc(C(=O)N3CCCCCCC3)cc2)CC1	Myeloid diff 2 inconclusive
c1cc(-c2cc3nc(NCC4CC4)ccn3n2)ccc1OCCN1CCOCC1	none
C/C=C/[C@@H](CC(=O)N1Cc2ccccc2C[C@H]1CO)[Si](C)(C)c1ccc(OC)cc1	none (no result: Vif imaging, N-glyco inh, Myeloid diff 2, ABCB6 inh MLPCN)
CCOc1cccc(/C=N/NC(=O)c2cc(-c3cccn3C)n[nH]2)c1O	Myeloid diff 2 active (no result: RAD54 branch) | Myeloid diff CP1 inactive | GFP autofluor inactive
N#C/C(=C(/O)CCl)c1nc2ccccc2[nH]1	none (no result: RAD54 branch)
CCn1ncc(C2=NOC(C(=O)Nc3cc(OC)c(Cl)cc3OC)C2)c1C (stereo unspecified)	none | Myeloid diff CP1 inactive | GFP autofluor inactive
Cc1noc(C)c1S(=O)(=O)Nc1ccc2c(c1)CC(=O)N([C@@H](C)CO)C[C@@H](C)[C@H](CN(C)CC1CCCCC1)O2	none (no result: Vif imaging, N-glyco inh, Myeloid diff 2, ABCB6 inh MLPCN)
O=C(OCC(=O)N1N=C(c2ccc(Cl)cc2)CC1c1ccco1)c1ccco1 (stereo unspecified)	none (no result: RAD54 branch)
N#C/C(=C/C1=C(N2CCOCC2)C(=C/c2cccc([N+](=O)[O-])c2)/CC1)C(=O)Nc1ccccc1F	Myeloid diff 2 active (no result: RAD54 branch) | Myeloid diff CP1 inactive | GFP autofluor 46
N#CCCS(=O)(=O)c1ccc(N)cc1	none (no result: Vif imaging, RAD54 branch)
COc1ccc(C(=O)NCC(C)NC(=O)c2ccc(OC)cc2)cc1 (stereo unspecified)	none (no result: RAD54 branch)
CC1CCCN(S(=O)(=O)c2ccc(C(=O)Nc3nnc(-c4ccccn4)o3)cc2)C1 (stereo unspecified)	none (no result: RAD54 branch)
C=C(C(=O)c1ccccc1)C(C)CC(=O)c1ccccc1 (stereo unspecified)	none (no result: RAD54 branch) | Myeloid diff CP1 inactive | GFP autofluor 99
CN1/C(=C\P(=O)(N(C)C)N(C)C)C(C)(C)c2ccccc21	Myeloid diff 2 active (no result: Vif imaging) | Myeloid diff CP1 inactive | GFP autofluor 81.8
COc1ccc(N(Cc2cc3ccccc3[nH]c2=O)C(=O)C2CCCO2)cc1 (stereo unspecified)	none
CCc1ccc(CN2CCC(n3nccc3NC(=O)c3cccc(F)c3)CC2)cc1	Myeloid diff 2 active (no result: Vif imaging, N-glyco inh) | Myeloid diff CP1 inactive | GFP autofluor inactive
C[C@@H]1CN([C@@H](C)CO)C(=O)c2cc(NS(=O)(=O)c3ccc(F)cc3)ccc2O[C@@H](C)CCCCO[C@H]1CN(C)C(=O)c1ccncc1	none (no result: Vif imaging, N-glyco inh, Myeloid diff 2, ABCB6 inh MLPCN)
COC(=O)c1ccccc1N1C(=O)C2C(C1=O)C1C=CC2C12CC2 (stereo unspecified)	Myeloid diff 2 active | Myeloid diff CP1 inactive | GFP autofluor 94
C[C@@H]1CN([C@@H](C)CO)C(=O)c2cc(-c3cccc(C#N)c3)cnc2O[C@@H]1CN(C)C(=O)C1CCC1	none (no result: Vif imaging, N-glyco inh, Myeloid diff 2, ABCB6 inh MLPCN)
COc1ccc(C2N(S(=O)(=O)c3ccc(C)cc3)CCN2S(=O)(=O)c2ccc(C)cc2)cc1	none
CCCNC(=O)N[C@@H]1CC[C@H](CC(=O)NC2CCCCC2)O[C@@H]1CO	none (no result: Vif imaging, N-glyco inh, Myeloid diff 2, ABCB6 inh MLPCN)
COCC#Cc1cnc2c(c1)C(=O)N([C@@H](C)CO)C[C@@H](C)[C@@H](CN(C)S(=O)(=O)c1cn(C)cn1)O2	none (no result: Vif imaging, N-glyco inh, Myeloid diff 2, ABCB6 inh MLPCN)
Cc1cccc([C@@H]2[C@@H]3C(=O)N(Cc4ccccc4)C(=O)[C@@H]3[C@]3(Cc4ccc(Cl)cc4)C(=O)N(c4ccccc4)C(=O)N23)c1	none
C/C=C/c1cnc2c(c1)C(=O)N([C@H](C)CO)C[C@H](C)[C@H](CN(C)C(=O)Cc1ccccc1)O2	none (no result: Vif imaging, N-glyco inh, Myeloid diff 2, ABCB6 inh MLPCN)
O=S(=O)(NCCNS(=O)(=O)c1cccs1)c1cccs1	none
COc1ccc(NC(=O)N(C)C[C@H]2Oc3ccc(NC(=O)CCN4CCOCC4)cc3CC(=O)N([C@H](C)CO)C[C@@H]2C)cc1	none (no result: Vif imaging, N-glyco inh, Myeloid diff 2, ABCB6 inh MLPCN)
COc1ccc(NC(=O)c2ccc(NC(=O)c3cccs3)cc2)cc1	none (no result: Vif imaging, N-glyco inh)
Cc1ccc(S(=O)(=O)N(C)Cc2cc3ccccc3[nH]c2=O)cc1	none | Myeloid diff CP1 inactive | GFP autofluor inactive
COc1ccccc1CNC(=O)C[C@@H]1CC[C@H]2[C@@H](COC[C@@H](O)CN2C(=O)Nc2ccccc2)O1	none (no result: Vif imaging, N-glyco inh, Myeloid diff 2, ABCB6 inh MLPCN)
O=C(CN1CCN(S(=O)(=O)c2cccc(Cl)c2)CC1)NCC1(N2CCOCC2)CCCCC1	none
Cc1nn2c(N3CCOCC3)c3c(nc2c1-c1ccccc1)CCCC3	Myeloid diff 2 active | Myeloid diff CP1 inactive | GFP autofluor inactive
CN(Cc1ccccc1)C(=O)c1[nH]cnc1C(=O)NCCCCCNC(=O)OC(C)(C)C	Myeloid diff 2 active (no result: Vif imaging) | Myeloid diff CP1 inactive | GFP autofluor inactive
O=C(Cc1ccc(Cl)cc1Cl)NCC1(N2CCOCC2)CCCCC1	none (no result: RAD54 branch) | Myeloid diff CP1 inactive | GFP autofluor inactive
C[C@H](NC(=O)c1nc[nH]c1C(=O)N(C)Cc1ccccc1)C(=O)OC(C)(C)C	none
